Eight molecules from PubChem BioAssay (NCI) can be followed below.

This is part of a sample that, as a whole, favours compounds with a hit. Of some 83,000 tested, about 20% had one in any assay.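 Results are percent growth after 48 hours of single-concentration exposure. 100 means growth as in untreated cells, lower positive values show inhibition; negative values down to -100 show cell death.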 Values without a mark were called inactive. Active and inactive are the calls of the source. How the source made its calls: active means growth percent below 10; inactive means the rest.

Among the test systems are DU-145 prostate; K-562 leukemia; MALME-3M melanoma; MDA-MB-231 breast; RXF 393 renal; SF-268 CNS; SF-295 CNS; SF-539 CNS; UACC-257 melanoma; M14 melanoma; HCT-15 colon; SNB-75 CNS; SNB-19 CNS; U251 CNS; PC-3 prostate; SK-MEL-5 melanoma; UACC-62 melanoma; LOX IMVI melanoma; SK-MEL-28 melanoma; HT29 colon.
Holding throughout (test): NCI-60 one-dose screen, 48 h (100 = growth as untreated, 0 = no growth, -100 = all killed)
Details in all cases: 10 µM unless noted

On to `CC(=O)O.CN1[CH-]N(Cc2ccc(C#N)cc2)c2ccccc21.[Ag+]`, for which the growth in the assay with DU-145 prostate is 111%; in the assay with K-562 leukemia it was 45.8%; with MALME-3M melanoma it was 102%; with MDA-MB-231 breast it was 110%; in the assay with RXF 393 renal, 117%; in the assay with SF-268 CNS, 109%. Besides, the growth in the assay on SF-295 CNS is 110%; in the assay with SF-539 CNS it was 106%; with UACC-257 melanoma it was 81.2%; in the assay with M14 melanoma, 100%; in the assay on HCT-15 colon, 102%; in the assay with SNB-75 CNS, 94.7%. The growth was 109% with SNB-19 CNS; 97.4% in the assay with U251 CNS; 91.1% in the assay with PC-3 prostate; 41.7% with SK-MEL-5 melanoma; 112% with UACC-62 melanoma; 91.8% in the assay on LOX IMVI melanoma. In the assay on SK-MEL-28 melanoma, the growth was 95.3%.
Take `CCOC(=O)c1c2c(n(-c3ccc(C#N)cc3)c1-c1ccccc1)C=CCC2`: the growth was 102% in the assay with DU-145 prostate; 70.7% in the assay on K-562 leukemia; 103% with MALME-3M melanoma; 91.6% in the assay with MDA-MB-231 breast; 109% in the assay with RXF 393 renal; 96.8% in the assay with SF-268 CNS. Further, the growth is 86.2% in the assay with SF-295 CNS; 114% with SF-539 CNS; 102% with UACC-257 melanoma; 93.5% in the assay on M14 melanoma; 76.9% with HCT-15 colon; 68.2% with HT29 colon. For the same molecule, the growth is 83.9% in the assay with SNB-75 CNS; 98.4% in the assay on SNB-19 CNS; 99.7% in the assay on U251 CNS; 70.1% in the assay on PC-3 prostate; 75% with UACC-62 melanoma; 84% in the assay with LOX IMVI melanoma. Besides, the growth with SK-MEL-28 melanoma is 102%.
Turning to `O=C(N/N=C/[C@H](O)[C@@H](O)[C@@H](O)[C@H](O)CO)c1ccc(NC(=O)c2cccnc2)cc1`, the growth with DU-145 prostate was 119%; in the assay with K-562 leukemia, 110%; with MALME-3M melanoma, 108%; in the assay on MDA-MB-231 breast, 100%; in the assay on RXF 393 renal, 121%; in the assay on SF-268 CNS, 103%. Further, the growth with SF-295 CNS was 102%; with SF-539 CNS it was 106%; with UACC-257 melanoma it was 102%; in the assay on M14 melanoma, 114%; in the assay with HCT-15 colon it was 105%; in the assay on SNB-75 CNS, 92.6%. Moreover, the growth with SNB-19 CNS was 97.4%; in the assay with U251 CNS it was 102%; in the assay on PC-3 prostate it was 102%; in the assay on SK-MEL-5 melanoma, 104%; with UACC-62 melanoma it was 95.5%; in the assay with LOX IMVI melanoma, 104%. The growth in the assay with SK-MEL-28 melanoma was 111%.
`CSc1ncccc1C(=O)OCC(=O)Nc1oc(C)c2c(C)n[nH]c(=O)c12`: the growth with DU-145 prostate was 103%; in the assay on K-562 leukemia, 87.8%; in the assay with MALME-3M melanoma, 106%; in the assay on MDA-MB-231 breast, 109%; with RXF 393 renal, 92.1%; in the assay with SF-268 CNS it was 105%. Also, the growth in the assay on SF-295 CNS was 95%; with SF-539 CNS it was 99.7%; with UACC-257 melanoma, 103%; in the assay with M14 melanoma, 110%; with HCT-15 colon, 103%; in the assay with SNB-75 CNS it was 85.3%. Also, the growth in the assay with SNB-19 CNS is 101%; in the assay on U251 CNS, 102%; in the assay on PC-3 prostate, 84.8%; with SK-MEL-5 melanoma it was 103%; in the assay with UACC-62 melanoma, 94.4%; with SK-MEL-28 melanoma it was 109%.
Turning to `COc1ccc(-c2ncnc3c2ncn3CC#CCCl)cc1`, the growth in the assay on DU-145 prostate was 87.6%; in the assay with K-562 leukemia, 58.3%; in the assay on MALME-3M melanoma it was 20.2%; in the assay with MDA-MB-231 breast, 70.1%; in the assay on RXF 393 renal, 29.7%; in the assay with SF-268 CNS, 62.9%. Also, the growth is 95.3% in the assay with SF-295 CNS; 92.3% with SF-539 CNS; 59.5% in the assay with UACC-257 melanoma; 70.1% with M14 melanoma; 49.6% with HCT-15 colon; 93.5% in the assay on SNB-75 CNS. Further, the growth in the assay on SNB-19 CNS was 72.5%; in the assay on U251 CNS it was 29.4%; with PC-3 prostate, 57.1%; in the assay with SK-MEL-5 melanoma it was 62.5%; in the assay on UACC-62 melanoma it was 51.2%; in the assay on LOX IMVI melanoma, -31.7% (active). Besides, in the assay on SK-MEL-28 melanoma, the growth was 86.7%.
With `NS(=O)(=O)c1ccc(-n2nc(C(=O)N/N=C\c3ccc(F)cc3)cc2-c2ccc(Br)cc2)cc1`, the growth with DU-145 prostate was 93.4%; in the assay on K-562 leukemia, 18%; in the assay on MALME-3M melanoma it was 68.3%; in the assay on MDA-MB-231 breast it was 85.3%; in the assay with RXF 393 renal, 77.8%; with SF-268 CNS, 82.2%. The growth in the assay on SF-295 CNS was 74.6%; in the assay with SF-539 CNS, 89.7%; in the assay on UACC-257 melanoma, 86.1%; in the assay with M14 melanoma, 79.7%; with HCT-15 colon, 54.3%; with SNB-75 CNS, 37.4%. Further, the growth with SNB-19 CNS was 83%; in the assay on U251 CNS it was 89%; with PC-3 prostate, 72.2%; in the assay with SK-MEL-5 melanoma, 87.2%; in the assay on UACC-62 melanoma, 64.4%; with LOX IMVI melanoma, 74.9%. Moreover, in the assay with SK-MEL-28 melanoma, the growth is 77.8%.
Turning to `COc1cc2cc(Oc3ccc(NC(=O)Nc4cc(C(F)(F)F)cc(C(F)(F)F)c4)cc3)c(C)nc2cc1OCCN1CCOCC1`, the growth was 24.9% in the assay with DU-145 prostate; 6.68% (active) in the assay with K-562 leukemia; 28.1% with MALME-3M melanoma; 1.49% (active) in the assay with MDA-MB-231 breast; 26% in the assay on RXF 393 renal; 27.8% in the assay with SF-268 CNS. Besides, the growth with SF-295 CNS is 7.59% (active); with SF-539 CNS it was 38.5%; in the assay on UACC-257 melanoma, 7.28% (active); with M14 melanoma it was 17.6%; with HCT-15 colon, 13.4%; in the assay on SNB-75 CNS, 36%. Moreover, the growth in the assay on SNB-19 CNS is 23.8%; in the assay with U251 CNS, 8.71% (active); in the assay with PC-3 prostate, 10.5%; in the assay on SK-MEL-5 melanoma it was -13.1% (active); in the assay with UACC-62 melanoma, 45.9%; in the assay on LOX IMVI melanoma, 20.7%. Besides, in the assay on SK-MEL-28 melanoma, the growth was 51.2%.
On to `COc1ccc(C2C(C#N)=C(N)Oc3c2sc2c(C)cccc32)cc1` (stereo not given), for which the growth with DU-145 prostate was 22.4%; in the assay on K-562 leukemia it was 6.98% (active); in the assay on MALME-3M melanoma, 62.5%; in the assay on MDA-MB-231 breast, 16.6%; in the assay on RXF 393 renal, -11.7% (active); with SF-268 CNS, 49.6%. The growth in the assay on SF-295 CNS was 3.47% (active); in the assay on SF-539 CNS, -16.8% (active); with UACC-257 melanoma, 72.1%; in the assay with M14 melanoma, 8.58% (active); in the assay with HCT-15 colon, 9.6% (active); in the assay with HT29 colon, 6.72% (active). The growth was -4.52% (active) with SNB-75 CNS; 26.3% with SNB-19 CNS; 25.4% in the assay on U251 CNS; 11.3% with PC-3 prostate; 19.3% in the assay with UACC-62 melanoma; 57.1% in the assay with SK-MEL-28 melanoma.
